Hits are enriched below; roughly 5.4% of the tested compounds scored in any of these assays.
ALOX12 inhib – qHTS Assay for Inhibitors of 12-hLO (12-human lipoxygenase); Polyunsaturated fatty acid lipoxygenase ALOX12 (Homo sapiens), P18054; purified 12-hLO, xylenol orange hydroperoxide absorbance; Potency, µM (highest dose often 57.1 µM), without a hit: top-dose activity change, negative = inhibition, usual class: inhibitors; 0.12% of 150,000 active; AID 1452, 2008; also: potency is read from the fitted curve at half-maximal effect; nearly all actives have a fitted effect of over 55% in size
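Purified human 12hLO (150 nM), preincubated 15 min with compound, then 40 uM arachidonic acid for 30 min, room temperature, Hepes pH 7.0 with 0.01% Triton X-100. Hydroperoxide detected by ferrous iron/xylenol orange; 573/405 nm absorbance ratio gives reaction progress.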
PNC assembly inh – High Content Assay for Compounds that inhibit the Assembly of the Perinucleolar Compartment | PC3M PTB-GFP, PNC prevalence imaging, 16 h; active compounds read low | activity change (PNC), negative = inhibition, % at 10 µM | 3.1% of 140,000 active | AID 2417, 2010;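 active = readout at or below -70, meaning at least 70% loss of cells showing the perinucleolar compartment, a nuclear body marking cancer cells; inconclusive = readout between -30 and a set limit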;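 also: plate controls were DMSO wells for no effect and camptothecin positive control wells for full effect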
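Compounds are pinned in duplicate onto adhered PC3M cells stably expressing GFP-tagged PTB and incubated 16 h at 37 C. Cells are then fixed, nuclei stained with Hoechst, and PNC-positive cells counted.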
IMPase Li inh – qHTS Assay for Identifying the Cell-Membrane Permeable IMPase Inhibitors: Potentiation with Lithium | 0.35% of 210,000 active | Potency, µM (top dose mostly 59.4 µM), without a hit: at the highest dose activity, negative = IMPase inhibition, most hits filed as inhibitors | CHO-M1 cells, IP1 TR-FRET (IP-One), carbachol + lithium;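 also: IP1 builds up when IMPase is blocked and the TR-FRET signal falls; potency is read from the fitted curve at half-maximal effect; plate controls were basal vehicle for no effect and high inhibitor control for full effect; nearly all actives have a fitted effect of over 50% in size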
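CHO cells stably expressing M1 receptor (2000/well) were cultured 16–30 h, then exposed to compounds with a small lithium addition for 30 min at 37C. IP1 was measured by TR-FRET competition; AC50 from Hill fits.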
15-hLO-2 inh – qHTS Assay for Inhibitors of 15-hLO-2 (15-human lipoxygenase 2) | Polyunsaturated fatty acid lipoxygenase ALOX15B (Homo sapiens), O15296 | purified 15hLO-2, xylenol orange hydroperoxide absorbance | Potency, µM (top dose mostly 57.1 µM), for the others: top-dose activity change, negative = inhibition, actives largely listed as inhibitors | 0.56% of 110,000 active | AID 881, 2007; also: potency is read from the fitted curve at half-maximal effect; nearly all actives have a fitted effect of over 60% in size
Target sequence (O15296 whole entry, looked up): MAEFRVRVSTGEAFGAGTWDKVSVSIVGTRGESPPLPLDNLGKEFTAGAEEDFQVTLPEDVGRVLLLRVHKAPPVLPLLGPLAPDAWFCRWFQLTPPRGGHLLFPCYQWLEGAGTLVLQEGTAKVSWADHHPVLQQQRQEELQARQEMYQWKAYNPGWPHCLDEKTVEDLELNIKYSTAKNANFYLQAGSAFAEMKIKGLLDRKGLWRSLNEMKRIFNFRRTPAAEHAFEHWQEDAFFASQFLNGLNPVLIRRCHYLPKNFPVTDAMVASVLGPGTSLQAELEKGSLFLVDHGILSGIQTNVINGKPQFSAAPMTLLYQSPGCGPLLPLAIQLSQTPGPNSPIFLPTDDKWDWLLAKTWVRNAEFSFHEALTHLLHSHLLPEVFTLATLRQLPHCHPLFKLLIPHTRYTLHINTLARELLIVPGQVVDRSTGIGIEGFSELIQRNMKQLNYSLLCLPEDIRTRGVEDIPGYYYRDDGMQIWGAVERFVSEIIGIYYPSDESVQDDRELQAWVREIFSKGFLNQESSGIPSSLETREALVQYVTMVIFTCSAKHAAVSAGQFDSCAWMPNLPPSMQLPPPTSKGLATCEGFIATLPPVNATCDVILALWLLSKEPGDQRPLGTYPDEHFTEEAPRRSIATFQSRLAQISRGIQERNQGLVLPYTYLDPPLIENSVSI
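Purified human 15hLO-2 (50 nM) preincubated 15 min with compound, then 45 uM arachidonic acid for 90 min at RT in 25 mM Hepes pH 7.5, 0.01% Triton X-100. Hydroperoxide detected by Fe-xylenol orange; 573/405 nm absorbance ratio.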
HPGD inh – qHTS Assay for Inhibitors of HPGD (15-Hydroxyprostaglandin Dehydrogenase); 15-hydroxyprostaglandin dehydrogenase [NAD(+)] (Homo sapiens), P15428; purified HPGD, NADH fluorescence kinetic, PGE2 substrate; Potency, µM, without a hit: top-dose activity change, negative = inhibition, hits mostly inhibitors; 4.3% of 150,000 active; active = well fitted inhibition curve with a large enough effect, not every such curve was filed as active; inconclusive = small, poorly fitted or top-dose-only effect, or another doubt; inactive = no such curve, though single readings can be large or run the other way; also: potency is read from the fitted curve at half-maximal effect
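20 nM HPGD preincubated 15 min at room temperature with compound in 50 mM Tris-HCl pH 8, 0.01% Tween 20. Started with 1 mM NAD+ and 30 uM prostaglandin E2; NADH fluorescence (360/450 nm) read 5 times over 30-s intervals, last minus first.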
IMPase inh – qHTS Assay for Identifying the Cell-Membrane Permeable IMPase Inhibitors | Inositol monophosphatase 1 (Rattus norvegicus), P97697 | CHO-M1 cells, IP1 accumulation, HTRF TR-FRET ratio | inhibition (IP1 accumulation), % at 46.1 µM | 120,000 tested, under 10 active; active = well fitted curve in the direction sought with a large enough effect in the signal ratio, not every such curve was filed as active; inconclusive = small, poorly fitted or top-dose-only effect, or a change in a side signal; inactive = no such curve, though single readings can be large or run the other way; the % refers to the signal ratio;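 also: cells stimulated with carbachol in lithium chloride buffer; plate controls were DMSO basal wells for no effect and reference inhibitor wells for full effect; higher means more IMPase inhibition seen as more IP1 and lower FRET ratio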
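In this qHTS, compounds (final up to 46 uM) act on CHO-M1 cells that are then activated through the M1 receptor with carbachol, in pH 7.4 buffer containing 50 mM LiCl, for 30 min. IP1 accumulation is quantified by the IP-One immunoassay.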
Numbers without * were called inactive; [ ] = remark or other dose. Unless noted, calls follow the shape of the dose curve; as a rule, active = well fitted curve in the direction sought with a large enough effect; inconclusive = small, poorly fitted or top-dose-only effect, or another doubt; inactive = no such curve, though single readings can be large; an effect the other way counts as inactive or inconclusive. Unless noted, % is scaled to controls: 0 for no effect and ±100 for the full control effect.

`Cc1ccccc1-n1c(C)nnc1SCC(=O)N1CCc2ccccc2C1` gave ALOX12 inhib -2%, PNC assembly inh -107*, IMPase Li inh 6% and HPGD inh -30%.
`Cc1ccc(C2=NN(S(C)(=O)=O)C(c3cccs3)C2)cc1` (stereo not given) gave ALOX12 inhib -2%, PNC assembly inh 73, IMPase Li inh 2%[38.3 µM], 15-hLO-2 inh 3%, HPGD inh -1% and IMPase inh 1.
`Cc1cc(C(=O)N2CCCCCC2)cs1` gave ALOX12 inhib 0%, PNC assembly inh -124*, IMPase Li inh 28%[38.3 µM], 15-hLO-2 inh 7%[11.4 µM], HPGD inh 0.45µM* and IMPase inh 11[1.84 µM].
`Cc1nn(-c2ccccc2)c(Cl)c1/C=N\NC(=O)c1cncc(Br)c1` gave ALOX12 inhib 2%, PNC assembly inh inconclusive, IMPase Li inh 11%, HPGD inh -8% and IMPase inh 2.
Screening COc1ccc(C(=O)N/N=C/c2cc3ccccc3[nH]c2=S)cc1 returned ALOX12 inhib 18µM*, PNC assembly inh -27, IMPase Li inh 25%[38.3 µM], 15-hLO-2 inh inconclusive, HPGD inh 1.3µM* and IMPase inh 0.
Screening CNC[C@H](O)[C@H](O)[C@H](O)[C@H](O)CO returned ALOX12 inhib -1%[25.6 µM], IMPase Li inh -3%, 15-hLO-2 inh 4%[25.6 µM], HPGD inh -2% and IMPase inh -1[20.6 µM].
Screening Clc1cc2c(c(CSC3=NCN(CC4CC4)CN3)c1)OCOC2 returned ALOX12 inhib 0%[11.4 µM], IMPase Li inh -2%, 15-hLO-2 inh -2%[11.4 µM] and HPGD inh -5%.
`N#CCCCS(=O)(=O)c1ccccc1` gave IMPase Li inh 5% and HPGD inh -6%.
`Cc1cccc(-n2c(-c3csc(C)c3)n[nH]c2=S)c1` gave ALOX12 inhib -7%, PNC assembly inh 16, IMPase Li inh 21%[38.3 µM], 15-hLO-2 inh -24%, HPGD inh 14µM* and IMPase inh 3.
N/C(=N\OC(=O)N1c2ccccc2Sc2ccccc21)c1ccccc1 was read as ALOX12 inhib -25%, PNC assembly inh inconclusive, IMPase Li inh 1%, HPGD inh 18µM* and IMPase inh 11.
`O=C(COc1ccc(S(=O)(=O)NC2CCCCC2)cc1)Nc1ccc(C(F)(F)F)cc1` gave IMPase inh 11.
Screening COc1ccccc1OCC(=O)n1cc(C(=O)c2cc(Cl)cc(Cl)c2O)cn1 returned ALOX12 inhib 6%, PNC assembly inh inconclusive, IMPase Li inh -14% and HPGD inh 18µM*.
For Cc1ccc(CNC(=O)C(OC(=O)c2ccco2)C(C)C)cc1 (stereo not given) the results were ALOX12 inhib -12%, PNC assembly inh -7, IMPase Li inh 20%[38.3 µM], 15-hLO-2 inh -1%, HPGD inh 4.5µM* and IMPase inh -8.
CCc1n[nH]c(=S)n1/N=C/c1c(C)nn(-c2ccccc2)c1Cl was read as IMPase Li inh -2%.
`Brc1nnc2n1-c1ccccc1Sc1ccccc1-2` gave ALOX12 inhib -4%, PNC assembly inh -23, IMPase Li inh 4%, HPGD inh inconclusive and IMPase inh 8.
Screening Cc1nc2ccccc2nc1-c1ccc(N=[N+]([O-])c2ccc(-c3nc4ccccc4nc3C)cc2)cc1 returned ALOX12 inhib 3%[11.4 µM], IMPase Li inh -6%, 15-hLO-2 inh -3%[11.4 µM] and HPGD inh -1%.
`CC(C(=O)N1CCCCC1)n1sc2ccccc2c1=O` (stereo not given) gave ALOX12 inhib -5%, PNC assembly inh 33, IMPase Li inh -1%, HPGD inh 3.5µM* and IMPase inh inconclusive.
Screening CCCn1c(SCC(=O)N2N=C3/C(=C/c4ccc(OC)cc4)CCCC3C2c2ccc(OC)cc2)n[nH]c1=O (stereo not given) returned ALOX12 inhib -1%, PNC assembly inh 19, IMPase Li inh 16% and HPGD inh inconclusive.
Screening CC(=O)c1cccc(NC(=O)Cc2ccc3c(c2)CCCC3)c1 returned ALOX12 inhib -26%, PNC assembly inh -9, IMPase Li inh 16%[38.3 µM], 15-hLO-2 inh inconclusive, HPGD inh 25µM* and IMPase inh 0.
Screening COc1cc2c(cc1OC)C(c1cc(OC)c(O)c(OC)c1)CC(=O)N2 (stereo not given) returned IMPase inh 2.
For O=C1c2cccc3cccc(c23)C(=O)N1c1ccncc1 the results were ALOX12 inhib 4%, PNC assembly inh -100*, IMPase Li inh 5%, HPGD inh inconclusive and IMPase inh -3.
`CCCCNS(=O)(=O)c1ccc2nc(SCC(=O)N3CC(C)OC(C)C3)[nH]c2c1` (stereo not given) gave ALOX12 inhib 1%, PNC assembly inh -11, IMPase Li inh 14%[38.3 µM], 15-hLO-2 inh -2%, HPGD inh 16µM* and IMPase inh -11.
Screening O=S(=O)(NC1CCCCC1)c1cccc(-c2nnc(-c3ccccc3)o2)c1 returned ALOX12 inhib -8%, PNC assembly inh 35, IMPase Li inh 12%[38.3 µM], 15-hLO-2 inh -11%, HPGD inh 18µM* and IMPase inh 0.
COc1cc(/C=C2\S/C(=N/S(=O)(=O)c3ccccc3)NC2=O)c([N+](=O)[O-])cc1OC was read as ALOX12 inhib -14%, PNC assembly inh 6, IMPase Li inh -6%, HPGD inh 7.1µM* and IMPase inh 0.
Cc1ccccc1Nc1nnc(SCc2cc(=O)n3ccsc3n2)s1 was read as ALOX12 inhib -5%, PNC assembly inh -20, IMPase Li inh 8%[38.3 µM], 15-hLO-2 inh -10%, HPGD inh 28µM* and IMPase inh 7.
Screening Cc1ccc2[nH]c3c(=O)n(N)c(C)nc3c2c1 returned IMPase Li inh 14%.
